# Many of the other results were omitted from the sample, so the strongest signals are more common in it than they were.
# Columns and labels:
# Experiment in all cases: glycan array binding signal (z-score within array); higher = stronger binding
# Settings in all cases: glycan notation: IUPAC condensed, linker removed
# [1] = target: Fuc(a1-2)Gal(b1-3)GalNAc(a1-3)[Fuc(a1-2)]Gal(b1-4)Glc
# Procedure, shortened: (§1)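 The binding signal is a Z-score computed within each array. Data were drawn from 3228 arrays in the Consortium for Functional Glycomics database, restricted to those with a known protein sequence. Scores were averaged over arrays of the same protein sequence at different concentrations or buffers, and over linkers, and negative values can be taken as non-binding.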
# [2] = target: Fuc(a1-2)Gal(b1-3)GlcNAc(b1-3)Gal(b1-4)Glc
# Procedure, shortened: as §1
# [3] = target: Fuc(a1-2)Gal(b1-3)[Fuc(a1-4)]GlcNAc(b1-3)[Fuc(a1-3)[Gal(b1-4)]GlcNAc(b1-6)]Gal(b1-4)Glc
# Procedure, shortened: as §1
# [4] = target: Fuc(a1-2)Gal(b1-4)GlcNAc(b1-2)Man
# Procedure, shortened: as §1
# [5] = target: Fuc(a1-2)Gal(b1-4)GlcNAc(b1-2)Man(a1-3)[Fuc(a1-2)Gal(b1-4)GlcNAc(b1-2)Man(a1-6)]Man(b1-4)GlcNAc(b1-4)[Fuc(a1-6)]GlcNAc
# Procedure, shortened: as §1
# [6] = target: Fuc(a1-2)Gal(b1-4)GlcNAc(b1-3)[Fuc(a1-2)Gal(b1-4)GlcNAc(b1-6)]GalNAc
# Procedure, shortened: as §1
# [7] = target: Fuc(a1-2)Gal(b1-4)[Fuc(a1-3)]GlcNAc(b1-3)Gal(b1-4)[Fuc(a1-3)]GlcNAc
# Procedure, shortened: as §1
# [8] = target: Fuc(a1-2)Gal6S(b1-3)GlcNAc6S
# Procedure, shortened: as §1
# [9] = target: Fuc(a1-2)[GalNAc(a1-3)]Gal(b1-3)GlcNAc(b1-2)Man(a1-3)[Fuc(a1-2)[GalNAc(a1-3)]Gal(b1-3)GlcNAc(b1-2)Man(a1-6)]Man(b1-4)GlcNAc(b1-4)[Fuc(a1-6)]GlcNAc
# Procedure, shortened: as §1
# [10] = target: Fuc(a1-2)[GalNAc(a1-3)]Gal(b1-3)GlcNAc(b1-3)GalNAc
# Procedure, shortened: as §1
# [11] = target: Fuc(a1-2)[GalNAc(a1-3)]Gal(b1-4)GlcNAc(b1-2)Man(a1-3)[Fuc(a1-2)[GalNAc(a1-3)]Gal(b1-4)GlcNAc(b1-2)Man(a1-6)]Man(b1-4)GlcNAc(b1-4)[Fuc(a1-6)]GlcNAc
# Procedure, shortened: as §1
# [12] = target: Fuc(a1-3)[Gal(b1-4)]GlcNAc(b1-2)Man(a1-3)[Fuc(a1-3)[Gal(b1-4)]GlcNAc(b1-2)Man(a1-6)]Man(b1-4)GlcNAc(b1-4)[Fuc(a1-6)]GlcNAc
# Procedure, shortened: as §1
# [13] = target: Fuc(a1-3)[GalNAc3S(b1-4)]GlcNAc
# Procedure, shortened: as §1
# [14] = target: Gal(a1-3)Gal(b1-3)[Fuc(a1-4)]GlcNAc(b1-2)Man(a1-3)[Gal(a1-3)Gal(b1-3)[Fuc(a1-4)]GlcNAc(b1-2)Man(a1-6)]Man(b1-4)GlcNAc(b1-4)GlcNAc
# Procedure, shortened: as §1
# Gal(a1-3)Gal(b1-4)Glc = target: Gal(a1-3)Gal(b1-4)Glc
# Procedure, shortened: as §1
# [15] = target: Gal(a1-3)Gal(b1-4)[Fuc(a1-3)]GlcNAc
# Procedure, shortened: as §1
# Gal(a1-4)Gal(b1-4)GlcNAc = target: Gal(a1-4)Gal(b1-4)GlcNAc
# Procedure, shortened: as §1
# Gal(b1-2)Gal = target: Gal(b1-2)Gal
# Procedure, shortened: as §1
# [16] = target: Gal(b1-3)GalNAc(a1-3)[Fuc(a1-2)]Gal(b1-4)GlcNAc
# Procedure, shortened: as §1
# [17] = target: Gal(b1-3)GlcNAc(a1-3)Gal(b1-4)GlcNAc
# Procedure, shortened: as §1
# [18] = target: Gal(b1-3)GlcNAc(b1-3)Gal(b1-3)GlcNAc
# Procedure, shortened: as §1
# [19] = target: Gal(b1-3)[Fuc(a1-4)]GlcNAc(b1-2)Man(a1-3)[Gal(b1-3)[Fuc(a1-4)]GlcNAc(b1-2)Man(a1-6)]Man(b1-4)GlcNAc(b1-4)[Fuc(a1-6)]GlcNAc
# Procedure, shortened: as §1
# Gal(b1-4)GlcNAc(b1-2)Man = target: Gal(b1-4)GlcNAc(b1-2)Man
# Procedure, shortened: as §1
# Gal3S6S(b1-4)GlcNAc = target: Gal3S6S(b1-4)GlcNAc
# Procedure, shortened: as §1
# Gal6S(b1-4)Glc = target: Gal6S(b1-4)Glc
# Procedure, shortened: as §1
# [20] = target: GlcNAc(a1-4)Gal(b1-4)GlcNAc(b1-3)Gal(b1-4)[Fuc(a1-3)]GlcNAc(b1-3)Gal(b1-4)[Fuc(a1-3)]GlcNAc
# Procedure, shortened: as §1
# [21] = target: GlcNAc(b1-2)Man(a1-3)[GlcNAc(b1-4)][GlcNAc(b1-2)Man(a1-6)]Man(b1-4)GlcNAc(b1-4)GlcNAc
# Procedure, shortened: as §1
# GlcNAc(b1-3)Gal = target: GlcNAc(b1-3)Gal
# Procedure, shortened: as §1
# [22] = target: Kdn(a2-3)Gal(b1-4)[Fuc(a1-3)]GlcNAc
# Procedure, shortened: as §1
# [23] = target: Man(a1-2)Man(a1-2)Man(a1-3)Man
# Procedure, shortened: as §1
binder,measurement,setting,value
"StcE (Escherichia coli), O82882.2 (protein) ADNNSAIYFNTSQPINDLQGSLAAEVKFAQSQILPAHPKEGDSQPHLTSLRKSLLLVRPVKADDKTPVQVEARDDNNKILGTLTLYPPSSLPDTIYHLDGVPEGGIDFTPHNGTKKIINTVAEVNKLSDASGSSIHSHLTNNALVEIHTANGRWVRDIYLPQGPDLEGKMVRFVSSAGYSSTVFYGDRKVTLSVGNTLLFKYVNGQWFRSGELENNRITYAQHIWSAELPAHWIVPGLNLVIKQGNLSGRLNDIKIGAPGELLLHTIDIGMLTTPRDRFDFAKDKEAHREYFQTIPVSRMIVNNYAPLHLKEVMLPTGELLTDMDPGNGGWHSGTMRQRIGKELVSHGIDNANYGLNSTAGLGENSHPYVVAQLAAHNSRGNYANGIQVHGGSGGGGIVTLDSTLGNEFSHEVGHNYGLGHYVDGFKGSVHRSAENNNSTWGWDGDKKRFIPNFYPSQTNEKSCLNNQCQEPFDGHKFGFDAMAGGSPFSAANRFTMYTPNSSAIIQRFFENKAVFDSRSSTGFSKWNADTQEMEPYEHTIDRAEQITASVNELSESKMAELMAEYAVVKVHMWNGNWTRNIYIPTASADNRGSILTINHEAGYNSYLFINGDEKVVSQGYKKSFVSDGQFWKERDVVDTREARKPEQFGVPVTTLVGYYDPEGTLSSYIYPAMYGAYGFTYSDDSQNLSDNDCQLQVDTKEGQLRFRLANHRANNTVMNKFHINVPTESQPTQATLVCNNKILDTKSLTPAPEGLTYTVNGQALPAKENEGCIVSVNSGKRYCLPVGQRSGYSLPDWIVGQEVYVDSGAKAKVLLSDWDNLSYNRIGEFVGNVNPADMKKVKAWNGQYLDFSKPRSMRVVYK",glycan array binding signal (z-score),[1],-0.142
same,glycan array binding signal (z-score),[2],-0.144
same,glycan array binding signal (z-score),[3],-0.147
same,glycan array binding signal (z-score),[4],-0.132
same,glycan array binding signal (z-score),[5],1.14
same,glycan array binding signal (z-score),[6],2.85
same,glycan array binding signal (z-score),[7],-0.122
same,glycan array binding signal (z-score),[8],5.23
same,glycan array binding signal (z-score),[9],0.015
same,glycan array binding signal (z-score),[10],-0.096
same,glycan array binding signal (z-score),[11],-0.164
same,glycan array binding signal (z-score),[12],-0.117
same,glycan array binding signal (z-score),[13],-0.164
same,glycan array binding signal (z-score),[14],4.13
same,glycan array binding signal (z-score),Gal(a1-3)Gal(b1-4)Glc,-0.25
same,glycan array binding signal (z-score),[15],0.116
same,glycan array binding signal (z-score),Gal(a1-4)Gal(b1-4)GlcNAc,-0.215
same,glycan array binding signal (z-score),Gal(b1-2)Gal,0.601
same,glycan array binding signal (z-score),[16],-0.17
same,glycan array binding signal (z-score),[17],-0.109
same,glycan array binding signal (z-score),[18],-0.142
same,glycan array binding signal (z-score),[19],4.66
same,glycan array binding signal (z-score),Gal(b1-4)GlcNAc(b1-2)Man,-0.167
same,glycan array binding signal (z-score),Gal3S6S(b1-4)GlcNAc,-0.175
same,glycan array binding signal (z-score),Gal6S(b1-4)Glc,0.013
same,glycan array binding signal (z-score),[20],3.96
same,glycan array binding signal (z-score),[21],-0.167
same,glycan array binding signal (z-score),GlcNAc(b1-3)Gal,0.13
same,glycan array binding signal (z-score),[22],-0.152
same,glycan array binding signal (z-score),[23],-0.442

# Source: the supplement of paper PMC8728848
